Laboratory results taken from PubChem BioAssay (NCI).
The panel holds about 83,000 compounds, 20% with a hit somewhere; the sample as a whole holds those more often.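 Note: values are percent growth. 100 is the growth of untreated cells, values between 100 and 0 indicate rising inhibition; between -100 and 0 indicates cell death.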 Values without a mark were called inactive. Active and inactive are the calls of the source.

Tested on: COLO 205 colon
Experiment: NCI-60 one-dose screen, 48 h (100 = growth as untreated, 0 = no growth, -100 = all killed)
Conditions: 10 µM unless noted
Experimental: Cells are grown in 96 well plates and exposed to the test compound for 48 hours. Compounds are tested at a single concentration, which is 10^-5 M for most compounds. The reported endpoint is percent growth (GI% or GIPRCNT), where numbers from 0 - 100% represent growth inhibition, and numbers from -100% - 0 represent cell death. For example, a value of 40 represents 60% growth inhibition. A value of 0 means no net growth occurred over the course of the experiment. A value of -40 indicates 40% of cells at the beginning of the experiment died by the end of the experiment. A value of -100 means all cells are dead at the end of the experiment.
NCI-60 Human Tumor Cell Lines Screen was performed using the standard one-dose NCI protocol, which is described in more detail at https://dtp.cancer.gov/discovery_development/nci-60/default.htm.
Compounds with GIPRCNT values below 10 were considered active. Activity score was based on GIPRCNT using the following formula: […]
Score is 0 for GIPRCNT values of 100 or above, 50 for GIPRCNT values of 0, and 100 for GIPRCNT values of -100.

| SMILES | growth |
| --- | --- |
| O=C(/C=C(/C=C/c1cccc2[nH]ccc12)OB(F)F)/C=C/c1cccc2[nH]ccc12 | -70.6% (active) |
| COC(=O)[C@]1(C)CCC[C@]2(C)[C@H]3C[C@H]4C(C(C)C)=C[C@]3(CC[C@H]21)[C@H]1[C@@H]4[C@@H](OCCC#N)CC[C@@H]1OCCC#N | 11.9% |
| COC(C(=O)[C@@H](O)[C@@H](C)O)[C@@H]1Cc2cc3cc(O[C@H]4C[C@@H](O[C@H]5C[C@@H](O)[C@H](O)C(C)O5)[C@H](O)C(C)O4)c(C)c(O)c3c(O)c2C(=O)[C@H]1O[C@H]1C[C@@H](O[C@H]2C[C@@H](O[C@H]3C[C@@H](O)[C@H](OC)C(C)O3)[C@@H](O)C(C)O2)[C@H](O)C(C)O1 (stereo not given in full) | -44.4% (active) |
| COc1ccc2nc3ccc(OC)cc3c(SCCCN)c2c1 | 48.9% |
| O=c1oc2ccccc2cc1C1=NN=C(SCc2ccccc2)SC1 | 113% |
| O=C(Cn1c(=O)sc2ccccc21)NNS(=O)(=O)c1ccccc1[N+](=O)[O-] | 110% |
| O=C(Nc1ccc(NC(=O)c2cc(=O)[nH]c3ccccc23)cc1)Nc1cccc(C(F)(F)F)c1 | 70.1% |
| CN(C)CCCC1(c2ccc(F)cc2)OCc2cc(-c3cccc4[nH]ccc34)ccc21 (stereo not given) | -64.2% (active) |
| CCOC(=O)c1cc(C(=O)c2cc(OC)c(OC)c(OC)c2)n2ccc(-c3ccncc3)cc12 | 103% |
| C[C@]12CC[C@@H]3c4ccc(O)c([N+](=O)[O-])c4CC[C@H]3[C@@H]1CCC2=O | 159% |
| CCCCC(=O)Nc1ncc(Cc2ccc(Cl)cc2)s1 | 76.5% |
| O=[N+]([O-])c1ccc(N/N=C(/C(=N/Nc2ccc([N+](=O)[O-])cc2)c2ccccc2)c2ccccc2)cc1 | 87.3% |
| CC1Cc2c(Cl)ncnc2N(C)c2ccc(F)cc21 (stereo not given) | 92.5% |
| CCCCC[C@@H]1Cc2cc(O)c(C(=O)O)c3c2[C@H](C[C@]2(OC[C@@H](CC(=O)[C@@](C)(CC)C(=O)OC)[C@@H]2C)O3)O1 | 145% |
| O=C1/C(=C/c2ccc(F)cc2)COc2ccc(O)c(O)c21 | 28% |
| COc1ccccc1Nc1nc2c(s1)C1=CC[C@H]3[C@@H]4CC[C@H]([C@H](C)CCCC(C)C)[C@@]4(C)CC[C@@H]3[C@@]1(C)CC2 | 106% |
| COc1cc(/C=C/C(=O)c2cccc(Nc3nc(Nc4ccccc4)nc(Nc4ccccc4)n3)c2)cc(OC)c1OC | 61.2% |
| C#COc1cccc(Nc2ncnc3ncc(NC(=O)CCl)cc23)c1 | -46.9% [6.25 µM] (active) |
| C#CCOc1ccc2ncnc(Nc3cccc(NC(=O)C=C)c3)c2c1 | 87.5% |
| O=C(Cn1cc(CN2CCCCCC2)nn1)Nc1ccc2c(ccn2Cc2ccccc2)c1 | 88.9% |

| SMILES | growth |
| --- | --- |
| Cc1ccc(Cl)cc1Nc1nc(C(F)(F)F)ccc1C(=O)N/N=C/c1cccnc1 | 38.9% |
| Cc1ccc(Sc2nnc(/N=C3\C(=O)Nc4ccccc43)s2)cc1 | 116% |
| O=[N+]([O-])c1ccc(S(=O)(=O)N2CCN(C3=NS(=O)(=O)c4ccccc4N3c3ccccc3)CC2)cc1 | 117% |
| O=C(Nc1ccc(-c2nc(N3CCOCC3)c3cccn3n2)cc1)Nc1cccnc1 | 6.07% (active) |
| CCOP(=O)(OCC)c1nc(-c2ccccc2)oc1NCc1cccnc1 | 117% |
| CC(=O)c1cc(O)c2ccccc2c1O | 116% |
| COC(=O)CNC(=O)[C@H](Cc1ccccc1)NCc1ccncc1 | 109% |
| N#Cc1cccc(-c2c(-c3ccc4ccccc4c3)oc3ccccc3c2=O)c1 | 36.7% |
| O=C(Nn1c2c(sc1=Nc1ccccc1)C(=O)c1ccccc1C2=O)c1cc2ccc1CCc1ccc(cc1)CC2 | 102% |
| O=C(N/N=C/c1ccc(F)cc1)c1ccc(C(F)(F)F)nc1Nc1cccc(C(F)(F)F)c1 | 7.69% (active) |
| COc1cc(/C=C\c2cc(/C=C\c3ccc(O)c(OC)c3)n(C(=O)COc3ccc(Cl)cc3Cl)n2)ccc1O | 82.4% |
| CCN(CC)c1nc(SCc2ccccc2Cl)ncc1C | 112% |
| Nc1c(C(=O)Nc2ccccc2Cl)sc2nc3c(cc12)C(O)CCC3 (stereo not given) | 4.09% (active) |
| CCCNC(=O)Oc1ccc(/C(=C(/C)Cc2ccc(OC)cc2)c2ccc(OCCCN(C)C)cc2)cc1 | 71.6% |
| Oc1c(Cl)cc(Cl)cc1/C=N/Nc1nnc(N/N=C/c2cc(Cl)cc(Cl)c2O)c2ccccc12 | 8.23% (active) |
| Cc1ccc(-c2nc(/C=C3/C(=O)Nc4ccccc43)c3ccccn23)cc1 | 92.2% |
| O=C(OCc1ccc2c(Cl)cc(Cl)c(O)c2n1)n1cncn1 | 96.5% |
| COc1ccc(/C=C2\C(=O)N=C3N2NC(c2cc(Br)ccc2O)C=C(C)N3c2ccccc2)cc1 (stereo not given) | 115% |
| C=CCn1c(SCC(=O)NCc2cc(C)c(O)c(C)c2)nc2ccc(Cl)cc2c1=O | 116% |
| O=C(c1ccccc1)C1C(=O)N2C(=S)N(c3ccccc3)C(=O)C2C1c1ccc(Cl)cc1 (stereo not given) | 112% |
